CYP2C19 activ – activators of human cytochrome P450 2C19. P33261. recombinant CYP2C19, luciferin-H EGE luminescence; active compounds read high; 0 = fully inhibited enzyme, 1 = untreated enzyme. activation factor at 5 µM. 96,000 tested, under 10 active. AID 1025;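 active = activation factor of at least 2 at 5 µM in the primary screen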;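 note: 0 = wells with 2.5 mM tranylcypromine and 1 = vehicle-only wells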
CYP2C9 activ – CYP2C9 (human) activation; recombinant CYP2C9, luciferin-H conversion, luminescence; active compounds read high; factor 1 = untreated enzyme, 0 = blocked; activation factor at 5 µM; 1.4% of 96,000 active;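 active = activation factor of 2 or more for CYP2C9 at a 5 µM dose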;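 note: 0 = sulfaphenazole-blocked wells and 1 = vehicle-only wells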
CYP2C9 inh – inhibitors of human CYP2C9. P11712. CYP2C9 Supersomes, luciferin-H conversion, luminescence. inhibition, % at 5 µM. 20% of 96,000 active;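 active = blocking of liver enzyme CYP2C9 beyond about 50% at 5 µM, limit read from the data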
sEH act – increases human soluble epoxide hydrolase activity; P34913; purified human sEH enzymatic activity, activator screen; activation, % at 2 µM; 0.04% of 91,000 active; in the data active = activation above about 37%
CYP2C19 inh – human CYP2C19 inhibition; CYP2C19 Supersomes, luciferin-H EGE luminescence, 30 min; P33261; 21% of 96,000 active; inhibition, % at 5 µM;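 active = CYP2C19 inhibition above a set limit at 5 µM in the primary screen, cut at about 50% in these data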;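 note: plate controls were negative control wells for no effect and 2.5 mM tranylcypromine positive control for full effect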
sEH inhibitor – blocks human soluble epoxide hydrolase activity. P34913. recombinant human sEH enzymatic activity assay. inhibition, % at 2 µM. 0.34% of 91,000 active. AID 707; in the data active = inhibition above about 80%
The depositor's hits bear a star; / = not tested or not shown. This is a sample that favours compounds with a hit; in the whole collection about 27% have one here.

SMILES	CYP2C19 activ	CYP2C9 activ	CYP2C9 inh	sEH act	CYP2C19 inh	sEH inhibitor
CCCCn1nnnc1SCC(=O)NNC(=O)C1CCCCC1	0.9	0.9	5.6	-7.0	9.6	7.5
O=C(NCc1ccco1)c1cc(-c2cccnc2)nc2ccccc12	0.6	0.3	70.4*	/	39.2	/
Cn1c(Cn2nnc3ccccc32)nnc1SCC(=O)N1CCc2ccccc21	1.1	1	-3.9	12.7	-6.6	-14.2
COC(=O)C(NC(=O)c1ccccc1C)(Nc1ncc(S(=O)(=O)c2ccc([N+](=O)[O-])cc2)s1)C(F)(F)F (stereo not drawn)	0.6	0.4	60.4*	-0.4	42.7	2.2
CCc1ccccc1OCC(=O)NC1CCCC1	0.1	0.6	35.9	-21.5	92.9*	17.2
CCOC(=O)c1sc(NC(=O)CSc2nnc(-c3ccco3)n2CC)c(C(=O)OCC)c1C	0.9	0	96.3*	2.3	8.9	2.9
CC(=O)N1CCN(c2ccccc2NC(=O)COc2cc(C)ccc2C(C)C)CC1	0.1	0.1	94.3*	0.9	89.5*	-3.0
Cc1cc(C)c2nc(SC(C)C#N)cc(C)c2c1 (stereo not drawn)	1	1.2	-19.3	1.1	-3.7	0.3
O=C1c2ccccc2C(Nc2ccc3c(c2)OCO3)N1Cc1ccc2c(c1)OCO2 (stereo not drawn)	0.1	0	96.7*	7.6	88.0*	-8.6
COc1cc(/C=C(\C#N)c2nc3ccccc3[nH]2)c([N+](=O)[O-])cc1OCc1ccccc1	0.6	0.2	76.0*	-9.3	43.4	7.9
CCN(CC)CC(=O)Nc1ccc(C)cc1Br	0.5	0.4	61.5*	1.3	49.9	2.3
O=C(Cn1c(C(=O)N2CCN(C3CCCCC3)CC2)cc2sccc21)c1ccccc1	0.1	0.3	73.0*	-2.9	87.3*	4.9
CN(CC(=O)NCCC1=CCCCC1)S(=O)(=O)c1ccc2c(c1)c(=O)n(C)c(=O)n2C	0.7	1.5	-53.8	-4.7	25.5	3.9
O=C(CCn1cnc2ccccc2c1=O)Nc1nc2c(s1)CCCC2	0.8	0.6	44.7	-13.7	15.0	14.8
CC(O)c1nc2ccccc2n1Cc1nnc(-c2ccc(Cl)cc2)o1 (stereo not drawn)	0.3	0.7	33.8	/	66.4*	/
CC1(C)CC(=O)C2=C(C1)N(N1CCOCC1)C(N)=C(C#N)C2c1cccnc1 (stereo not drawn)	0.9	0.9	8.1	-3.5	5.3	1.8
c1n[nH]c(NC2=NCCC2)n1	0.9	0.8	17.9	9.0	5.8	-5.8
CCCCNC(=O)CCn1c(=O)c2ccccc2n(CC(=O)Nc2ccccc2OCC)c1=O	0.6	0.2	75.4*	/	40.1	/
COc1ccc(CNC(=O)CN(C(=O)c2ccc(CN3CCOCC3)o2)C2CCCC2)cc1	/	/	/	5.3	/	-2.6
Clc1ccccc1OCCN1CCCCC1	0.6	1	2.6	-5.1	44.2	6.5
O=C(CN1CCOCCOCCOCC1)Nc1ccccc1	1	1.1	-14.0	0.8	-1.0	0.7
CN(CC(=O)NCCc1ccccc1)S(=O)(=O)c1ccc(Br)cc1	0.5	1.8	-76.3	4.6	47.0	-4.4
CCc1ccccc1NC(=O)CSc1nnc([C@@H]2CCCN2C(=O)OC(C)(C)C)o1	0.7	0.9	14.3	7.2	28.7	-3.7
O=C(Nc1ccc2c(c1)OCCO2)C1CCN(S(=O)(=O)Cc2ccccc2)CC1	0.8	0.8	15.6	-26.5	20.6	27.7
COC(=O)c1cc2ccsc2n1CC(=O)Nc1ccc(N(C)C)cc1	0.5	0.8	21.9	12.8	53.0*	-14.3
SMILES	CYP2C19 activ	CYP2C9 activ	CYP2C9 inh	sEH act	CYP2C19 inh	sEH inhibitor
COc1ccc(C2CC(c3c(Cl)cccc3Cl)n3nc(N)nc3N2)cc1 (stereo not drawn)	0.4	1.1	-5.4	8.3	62.4*	-6.5
Cc1cc(Cl)ccc1Oc1cccc(C(=O)/C(C#N)=C/N(C)C)c1	0.3	0.8	23.1	-6.0	69.5*	5.5
Cn1cnnc1SCC(=O)Nc1ccc2nc(SCc3ccccc3F)sc2c1	0.5	0.4	60.0*	8.6	47.0	-9.6
Cc1ccc(-c2cc(C(=O)Nc3cc(C)ccc3C)[nH]n2)c(O)c1	/	/	/	-9.6	/	11.7
O=C(Nc1ccc(Cl)cc1)Nc1ccc2c(c1)N1CCN=C1S2	0.6	0.3	66.9*	-60.9	41.5	61.0
Cc1ccc2[nH]c(=O)c(CN(Cc3ccco3)C(=O)c3ccncc3)cc2c1	0	0	96.0*	/	99.8*	/

High-throughput results deposited in PubChem by several laboratories.
